According to PubChem BioAssay:
Values without a mark were called inactive. For some of these results: Entries with a potency or affinity are not part of this list. Active and inactive are the calls of the source. Unless noted, the rule behind the calls is not given here.

Experiments:
[1] = antimalarial activity against Dd2 strain (AID 2302;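 active = growth inhibition above 50% at the single 2 µM test dose, taken to imply half-maximal potency below 2 µM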;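 note: 0% = DMSO untreated growth and 100% = chloroquine plus artemisinin killed control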); settings: P. falciparum Dd2 in RBCs, LDH growth readout, 72 h; at 2 µM; hits give high values
[2] = human hepatoma cell viability loss – ATP luminescence, cytotoxicity control for P. falciparum antimalarial project, primary screen (AID 2303;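 active = inhibition above 50%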;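 note: 0% = DMSO wells and 100% = digitonin-killed cells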); settings: HepG2 viability, 24-48 h, at 10 µM, hits give high values
[3] = target: L-lactate dehydrogenase (Plasmodium falciparum (isolate CDC / Honduras)) (UniProt Q27743); test: PfLDH activity inhibition – cell lysate, 3D7 strain, counter-screen for P. falciparum growth inhibition project (AID 2304);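 note: 0% = vehicle and 100% = reference inhibitor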; settings: P. falciparum 3D7 crude extract, LDH APAD/NBT absorbance; at 2 µM; hits give high values
L-lactate dehydrogenase (Plasmodium falciparum (isolate CDC / Honduras)), sequence (Q27743 whole entry, looked up): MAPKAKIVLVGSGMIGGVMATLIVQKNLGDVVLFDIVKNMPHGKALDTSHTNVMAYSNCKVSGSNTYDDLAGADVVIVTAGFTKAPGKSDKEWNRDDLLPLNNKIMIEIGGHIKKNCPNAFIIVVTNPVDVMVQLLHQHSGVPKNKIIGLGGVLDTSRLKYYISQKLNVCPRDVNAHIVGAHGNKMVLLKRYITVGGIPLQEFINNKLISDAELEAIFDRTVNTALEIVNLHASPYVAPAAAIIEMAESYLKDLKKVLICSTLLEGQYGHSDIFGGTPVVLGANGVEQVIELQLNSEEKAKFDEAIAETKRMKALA

[4] = inhibition of 3D7 malaria parasite growth – strain 3D7 (AID 2306);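 note: 0% = DMSO wells and 100% = chloroquine plus artemisinin control wells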; settings: P. falciparum 3D7 erythrocytic growth, LDH absorbance, 72 h; at 2 µM; hits give high values
[5] = target: Calcium-dependent protein kinase 1 (Plasmodium falciparum (isolate 3D7)) (UniProt P62344); test: PfCDPK1 kinase inhibitors, biochemical, TCAMS library (AID 1159585; cut-off not given, nearly all actives have IC50 up to about 0.98 µM;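 note: inhibitors leave more ATP so luminescence rises with inhibition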); settings: recombinant PfCDPK1, Kinase-Glo ATP depletion luminescence
Calcium-dependent protein kinase 1 (Plasmodium falciparum (isolate 3D7)), sequence (P62344 whole entry, looked up): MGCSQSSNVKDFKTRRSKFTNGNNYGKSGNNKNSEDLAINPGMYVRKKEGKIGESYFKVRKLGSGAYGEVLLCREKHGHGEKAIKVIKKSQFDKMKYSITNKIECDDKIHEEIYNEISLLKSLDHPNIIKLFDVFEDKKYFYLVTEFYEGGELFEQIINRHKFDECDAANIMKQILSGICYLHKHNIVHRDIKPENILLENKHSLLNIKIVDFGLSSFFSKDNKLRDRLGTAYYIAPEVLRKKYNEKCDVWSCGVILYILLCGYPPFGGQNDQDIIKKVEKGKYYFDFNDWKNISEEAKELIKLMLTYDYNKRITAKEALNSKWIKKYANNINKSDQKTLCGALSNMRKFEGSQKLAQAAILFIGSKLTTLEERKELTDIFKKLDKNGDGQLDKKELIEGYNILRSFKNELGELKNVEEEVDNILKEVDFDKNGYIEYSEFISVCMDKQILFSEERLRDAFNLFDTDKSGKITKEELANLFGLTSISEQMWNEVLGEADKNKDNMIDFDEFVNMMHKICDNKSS

[6] = target: Plasmodium falciparum protein kinase 6 (PK6, PF3D7_1337100) (UniProt Q8IDW1); test: PfPK6 kinase inhibitors, biochemical, TCAMS library (AID 1159586); settings: recombinant PfPK6, Kinase-Glo ATP depletion luminescence
Plasmodium falciparum protein kinase 6 (PK6, PF3D7_1337100), sequence (Q8IDW1 1-305): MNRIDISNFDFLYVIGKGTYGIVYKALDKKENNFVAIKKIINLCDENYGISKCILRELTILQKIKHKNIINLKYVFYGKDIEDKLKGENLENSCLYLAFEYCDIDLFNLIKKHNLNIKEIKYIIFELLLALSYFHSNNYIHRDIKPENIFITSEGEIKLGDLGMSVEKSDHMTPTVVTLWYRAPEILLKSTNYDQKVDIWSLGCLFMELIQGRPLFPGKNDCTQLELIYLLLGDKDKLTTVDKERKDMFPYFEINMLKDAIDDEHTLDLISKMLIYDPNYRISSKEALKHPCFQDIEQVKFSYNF

[7] = target: Protein kinase 7 (PK7), Plasmodium falciparum 3D7 (PF3D7_0213400) (UniProt Q7YTF7); test: inhibition of Plasmodium PK7 catalytic activity – biochemical, TCAMS antimalarial set, Kinase-Glo luminescence (AID 1159587); settings: recombinant PfPK7, Kinase-Glo ATP depletion luminescence
Protein kinase 7 (PK7), Plasmodium falciparum 3D7 (PF3D7_0213400), sequence (Q7YTF7 1-343): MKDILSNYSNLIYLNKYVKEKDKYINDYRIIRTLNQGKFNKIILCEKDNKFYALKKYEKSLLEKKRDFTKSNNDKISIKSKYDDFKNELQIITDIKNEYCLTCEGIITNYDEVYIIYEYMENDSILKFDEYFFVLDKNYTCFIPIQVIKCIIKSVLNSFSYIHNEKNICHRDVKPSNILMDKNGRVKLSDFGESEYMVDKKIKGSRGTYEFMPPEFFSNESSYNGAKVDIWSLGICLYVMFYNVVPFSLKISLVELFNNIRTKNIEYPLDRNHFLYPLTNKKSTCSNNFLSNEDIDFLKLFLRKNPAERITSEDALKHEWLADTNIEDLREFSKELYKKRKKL

[8] = target: Calcium-dependent protein kinase 4 (Plasmodium falciparum (isolate 3D7)) (UniProt Q8IBS5); test: PfCDPK4 kinase inhibitors, biochemical, TCAMS library (AID 1159588; cut-off not given, nearly all actives have IC50 up to about 0.91 µM); settings: recombinant PfCDPK4, Kinase-Glo ATP depletion luminescence
Calcium-dependent protein kinase 4 (Plasmodium falciparum (isolate 3D7)), sequence (Q8IBS5 whole entry, looked up): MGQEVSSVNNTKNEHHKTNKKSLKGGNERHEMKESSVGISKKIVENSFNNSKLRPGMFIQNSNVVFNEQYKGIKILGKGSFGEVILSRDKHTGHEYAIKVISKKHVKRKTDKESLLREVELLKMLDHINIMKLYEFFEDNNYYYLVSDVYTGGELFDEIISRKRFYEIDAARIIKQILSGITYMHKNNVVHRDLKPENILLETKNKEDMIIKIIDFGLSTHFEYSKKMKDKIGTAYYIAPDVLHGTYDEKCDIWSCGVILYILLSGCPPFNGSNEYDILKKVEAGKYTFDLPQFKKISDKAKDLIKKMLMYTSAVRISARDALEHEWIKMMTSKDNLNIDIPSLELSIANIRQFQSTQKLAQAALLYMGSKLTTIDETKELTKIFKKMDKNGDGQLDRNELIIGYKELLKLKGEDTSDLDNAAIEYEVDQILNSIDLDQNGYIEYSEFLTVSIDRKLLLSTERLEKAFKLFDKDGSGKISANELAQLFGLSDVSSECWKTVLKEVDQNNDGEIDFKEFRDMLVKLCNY

Compound	growth inhibition [1]	inhibition [2]	inhibition [3] [%]	growth inhibition [4]	outcome [5]	outcome [6]	outcome [7]	outcome [8]
CC(=O)Nc1sc(C)c(C)c1CN1CCc2ccccc2C1	94% (active)	-8%	1	93% (active)	inactive	inactive	inactive	inactive
O=C(c1cccc(-c2ccc(-c3nc4ccc(F)cc4[nH]3)s2)c1)N1CCCCC1CN1CCC(O)C1 (stereo not given)	85% (active)	23%	2	101% (active)	inactive	inactive	inactive	inactive
COc1ccccc1CCNC(=O)c1cnc(N2CCN(c3ccncc3)CC2)c(Cl)c1	54% (active)	30%	4	98% (active)	inactive	inactive	inactive	inactive
O=C(Nc1cccc(N2CCC(NCc3cnn(-c4cccc(F)c4)c3)CC2)c1)c1ccncc1	40%	50% (active)	4	84% (active)	inactive	inactive	inactive	inactive
O=C(/C=C/c1ccc(Cl)c(Cl)c1)N1CCC(CCN2CCC(c3c[nH]c4cc5c(cc34)OCO5)CC2)CC1	65% (active)	46%	-4	99% (active)	inactive	inactive	inactive	inactive
O=C(Nc1cccc(-c2ccc(-c3nc4ccc(F)cc4[nH]3)s2)c1)c1ccncc1	29%	74% (active)	-8	96% (active)	inactive	inactive	inactive	inactive
CN1CCc2cc(I)c(O)cc2C1Cc1ccccc1Cl (stereo not given)	96% (active)	-7%	-2	98% (active)	inactive	inactive	inactive	inactive
COC(=O)C1=C(C)NC2=C(C(=O)CC(c3ccc(OC)c(OC)c3)C2)C1c1cccc(O)c1 (stereo not given)	69% (active)	2%	5	99% (active)	inactive	inactive	inactive	inactive
CC1CN(c2ccc(NC(=O)c3ccsc3)cc2C(=O)N2CCN(Cc3ccc(C(C)(C)C)cc3)CC2)CC(C)O1 (stereo not given)	80% (active)	12%	7	90% (active)	inactive	inactive	inactive	inactive
CCCCCCC(N)c1ccc(OCCCOc2ccc(C(N)CCCCCC)cc2)cc1 (stereo not given)	70% (active)	100% (active)	1	88% (active)	inactive	inactive	inactive	inactive
CN1CCCN(c2ccnc3cc4c(cc23)N(C(=O)c2ccccc2Cl)CC4)CC1	30%	4%	3	88% (active)	inactive	inactive	inactive	inactive
COc1ccc2nccc([C@@H](O)CN3CCC(NC(=O)/C(=C/c4ccccc4)c4ccc(-c5ccccc5)cc4)CC3)c2c1	38%	4%	0	94% (active)	inactive	inactive	inactive	inactive
Clc1cccc(-c2nc(Nc3ccnc(-c4ccc(CN5CCOCC5)cc4)c3)c3ccccc3n2)c1	65% (active)	8%	-4	100% (active)	inactive	inactive	inactive	inactive
COc1ccc(Nc2nccc(N3CCC(NC(=O)Nc4ccc5c(c4)OCO5)C3)n2)cc1 (stereo not given)	57% (active)	27%	-2	98% (active)	inactive	inactive	inactive	inactive
COc1ccc2c(NN=Cc3ccncc3)cc(C)nc2c1	95% (active)	-4%	-4	99% (active)	inactive	inactive	inactive	inactive
O=C(/C=C/c1ccc(Cl)c(Cl)c1)NCCCN1CCC(c2c[nH]c3ccccc23)CC1	5%	48%	-4	90% (active)	inactive	inactive	inactive	inactive
COc1ccc2nccc(N3CCC(NCc4ccc5c(n4)NC(=O)CS5)CC3)c2n1	63% (active)	14%	6	100% (active)	inactive	inactive	inactive	inactive
NC(N)=NC(=O)Nc1cc(Cl)c(Cl)c(C(F)(F)F)c1	99% (active)	6%	-5	100% (active)	inactive	inactive	inactive	inactive
OC(CNCCCc1ccccc1)c1cc(OCc2ccccc2)cc(OCc2ccccc2)c1 (stereo not given)	85% (active)	8%	4	93% (active)	inactive	inactive	inactive	inactive
C[C@@H]1CN(c2cnn(Cc3ccc(NC(=O)Nc4ccc(-c5ccccc5)cc4)cc3)c(=O)c2Cl)C[C@H](C)N1	46%	82% (active)	-3	100% (active)	inactive	inactive	inactive	inactive
